Results: PubChem BioAssay
Where “and” joins values, the source holds several entries; their conditions need not be identical. Identical values can stand only once. Results filed as inconclusive are left out. For some assays here: Measured potencies and affinities stand elsewhere. Calls of active or inactive are those of the source. Rule as the data show it, unless noted: active = inhibition above about 80%; inactive = the rest. Numbered stars: 1 amine (or outer) side, 2 acyl side, 3 side chain; on linkers, the order of the positions; unused ones are H or OH. Bridge positions count the residues as written; N and C are the ends. Square brackets hold non-standard residues; d marks the D form. Peptide text beside a SMILES is read from it. I, II: the chains in the order shown. Actinocin(9to1) = Cc1c2oc3c(C)ccc(C(=O)[*:1])c3nc-2c(C(=O)[*:2])c(N)c1=O; NMeV = CN[CH](C(=O)O)C(C)C; Sar = CNCC(=O)O

What was measured:
[1] = inhibitors of Cryptococcus chitosan production, flow cytometry, Cibacron Brilliant Red staining (AID 1347148; call rule not given here;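 also: compound exposure lasted three days at 37 degrees C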); conditions: Cryptococcus neoformans chitosan, stronger effect = lower value; at 10 µM unless noted
[2] = biological target: ATP-dependent translocase ABCB1 (Homo sapiens) (UniProt P08183); assay: MDR1 (ABCB1) efflux transporter inhibition, cell-based (AID 377; in the data active = fluorescence slope change above about 50%); conditions: MDR1-expressing cells, fluorescent substrate accumulation slope; stronger effect = higher value; concentration not given here
[3] = growth inhibition of DIPG glioma cells, dose response, cell-based, SU-DIPG-XIII, MIPE4.0, CellTiter-Glo, qHTS (AID 1347061; cut-off not given, nearly all actives have AC50 up to about 37 µM;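 also: cells exposed to compound for 48 hours before readout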); conditions: SU-DIPG-XIII viability, CellTiter-Glo ATP luminescence
[4] = growth inhibition of DIPG glioma cells, dose response, cell-based, SU-DIPG-IV, MIPE4.0, CellTiter-Glo, qHTS (AID 1347063; cut-off not given, nearly all actives have AC50 up to about 30 µM;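 also: compound exposure lasted 48 hours before the viability readout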); conditions: SU-DIPG-IV viability, CellTiter-Glo ATP luminescence
[5] = growth inhibition of DIPG glioma cells, dose response, cell-based, SU-DIPG-XIII, MIPE5.0, CellTiter-Glo, qHTS (AID 1347064; cut-off not given, nearly all actives have AC50 up to about 23 µM;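 as to AC50: cells exposed to compound for 48 hours before the viability read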); conditions: SU-DIPG-XIII viability, CellTiter-Glo ATP luminescence
[6] = viability loss in pontine glioma line – cell-based, SU-DIPG-XXV, MIPE5.0, CellTiter-Glo, qHTS, dose response (AID 1347065; cut-off not given, nearly all actives have AC50 up to about 26 µM;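 also: cells exposed to compound for 48 hours before ATP readout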); conditions: CellTiter-Glo ATP luminescence
[7] = SU-DIPG-VI glioma cell viability, MIPE4.0 library, CellTiter-Glo luminescence, qHTS (AID 1347066; cut-off not given, nearly all actives have AC50 up to about 30 µM;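 also: cells exposed to compound for 48 hours before readout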); conditions: CellTiter-Glo ATP luminescence
[8] = JHH-DIPG-1 glioma cell viability, MIPE5.0 library, CellTiter-Glo luminescence, qHTS (AID 1347067; cut-off not given, nearly all actives have AC50 up to about 26 µM;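 also: cells exposed to compound for 48 hours before readout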); conditions: JHH-DIPG-1 glioma viability, CellTiter-Glo ATP luminescence
[9] = CRL2098 osteosarcoma cell growth inhibition, synergistic combos for chromothripsis tumors, BGB or cisplatin IC20 combos (AID 1671454); conditions: CRL2098 osteosarcoma cells, drug combinations, stronger effect = higher value;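 also: cells exposed for 96 h before readout; 0% = vehicle DMSO and 100% = killing by high DMSO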
[10] = HD-MB03 medulloblastoma cell growth inhibition, synergistic combos for chromothripsis tumors, BGB or cisplatin IC20 combos (AID 1671455; in the data active = inhibition above about 83%;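 also: 0% = vehicle DMSO and 100% = high DMSO as cytotoxic control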); conditions: HD-MB03 medulloblastoma cells, stronger effect = higher value
[11] = UWB1.289 ovarian carcinoma cell growth inhibition, synergistic combos for chromothripsis tumors, BGB or cisplatin combos (AID 1671456); conditions: UWB1.289 ovarian carcinoma cells, stronger effect = higher value;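 also: cells exposed to compound for four days; 0% = vehicle DMSO and 100% = killing by high DMSO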
[12] = LFS_MB_2R medulloblastoma cell growth inhibition, synergistic combos for chromothripsis tumors, cisplatin combos (AID 1671457); conditions: LFS_MB_2R medulloblastoma cells, stronger effect = higher value;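 also: cells exposed to compound for four days before readout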
[13] = UWB1.289_BRCA1 ovarian cancer growth, cell-based, BGB or cisplatin combinations (AID 1671459); conditions: UWB1.289 BRCA1 ovarian carcinoma, drug combinations, stronger effect = higher value
[14] = human astrocyte viability loss, single and combined drugs, cytotoxicity control for chromothriptic childhood tumor combination screen, cell-based, BGB or cisplatin IC20 combos (AID 1671460); conditions: Human astrocytes, drug combinations, stronger effect = higher value;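 also: cells exposed to compounds for 96 hours before viability readout; 0% = vehicle and 100% = killing control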
[15] = biological target: Mitogen-activated protein kinase 7 (Homo sapiens) (UniProt Q13164); assay: ERK5 transactivation activators in reporter cells, primary screen, cell-based, HTS (AID 1508626;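 active = luciferase signal above three times the same-plate solvent-only control wells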;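 also: luciferase driven by Gal4-ERK5 fusion binding five Gal4 sites before minimal TATA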); conditions: HeLa Gal4-ERK5 transactivation, 18 h, at 5 µM, stronger effect = higher value
[16] = polyglutamine-triggered caspase-3 activation inhibitors, cell-based (AID 1583); conditions: polyglutamine-induced caspase-3 activation, cell assay; stronger effect = higher value;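 tested at 10 µM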
[17] = suppressors of polyQ aggregation in yeast, 75Q-TubU reporter (AID 1593); conditions: Yeast 75Q polyglutamine aggregation reporter
[18] = rescue of polyQ-huntingtin neuronal dysfunction in worms, whole organism, C. elegans mechanosensory neurons, N-terminal huntingtin (AID 1599); conditions: touch response, stronger effect = higher value
[19] = inhibitors of mitochondrial cytochrome c release, biochemical, purified mitochondria (AID 1603); conditions: stronger effect = lower value;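 also: mouse liver mitochondria challenged with calcium chloride; signal normalized to the plate average as 100%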
[20] = measured here: combination with BGB at IC20, at 0.5 µM
[21] = measured here: combination with cisplatin at IC20, at 0.5 µM
[22] = measured here: combo with BGB at IC20, at 0.5 µM
[23] = measured here: combo with cisplatin at IC20, at 0.5 µM
[24] = measured here: inhibition with BGB combination, at 0.05 µM
[25] = measured here: inhibition with cisplatin combination, at 0.05 µM
[26] = measured here: combination with cisplatin, at 0.5 µM
[27] = measured here: combination with cisplatin, at 5 µM
[28] = BGB combination, concentration series, at 5 µM
[29] = cisplatin combination, concentration series, at 5 µM
[30] = measured here: combo with BGB IC20, at 0.5 µM
[31] = measured here: combo with cisplatin IC20, at 0.5 µM

Sequence of ATP-dependent translocase ABCB1 (Homo sapiens) (P08183 whole entry, looked up): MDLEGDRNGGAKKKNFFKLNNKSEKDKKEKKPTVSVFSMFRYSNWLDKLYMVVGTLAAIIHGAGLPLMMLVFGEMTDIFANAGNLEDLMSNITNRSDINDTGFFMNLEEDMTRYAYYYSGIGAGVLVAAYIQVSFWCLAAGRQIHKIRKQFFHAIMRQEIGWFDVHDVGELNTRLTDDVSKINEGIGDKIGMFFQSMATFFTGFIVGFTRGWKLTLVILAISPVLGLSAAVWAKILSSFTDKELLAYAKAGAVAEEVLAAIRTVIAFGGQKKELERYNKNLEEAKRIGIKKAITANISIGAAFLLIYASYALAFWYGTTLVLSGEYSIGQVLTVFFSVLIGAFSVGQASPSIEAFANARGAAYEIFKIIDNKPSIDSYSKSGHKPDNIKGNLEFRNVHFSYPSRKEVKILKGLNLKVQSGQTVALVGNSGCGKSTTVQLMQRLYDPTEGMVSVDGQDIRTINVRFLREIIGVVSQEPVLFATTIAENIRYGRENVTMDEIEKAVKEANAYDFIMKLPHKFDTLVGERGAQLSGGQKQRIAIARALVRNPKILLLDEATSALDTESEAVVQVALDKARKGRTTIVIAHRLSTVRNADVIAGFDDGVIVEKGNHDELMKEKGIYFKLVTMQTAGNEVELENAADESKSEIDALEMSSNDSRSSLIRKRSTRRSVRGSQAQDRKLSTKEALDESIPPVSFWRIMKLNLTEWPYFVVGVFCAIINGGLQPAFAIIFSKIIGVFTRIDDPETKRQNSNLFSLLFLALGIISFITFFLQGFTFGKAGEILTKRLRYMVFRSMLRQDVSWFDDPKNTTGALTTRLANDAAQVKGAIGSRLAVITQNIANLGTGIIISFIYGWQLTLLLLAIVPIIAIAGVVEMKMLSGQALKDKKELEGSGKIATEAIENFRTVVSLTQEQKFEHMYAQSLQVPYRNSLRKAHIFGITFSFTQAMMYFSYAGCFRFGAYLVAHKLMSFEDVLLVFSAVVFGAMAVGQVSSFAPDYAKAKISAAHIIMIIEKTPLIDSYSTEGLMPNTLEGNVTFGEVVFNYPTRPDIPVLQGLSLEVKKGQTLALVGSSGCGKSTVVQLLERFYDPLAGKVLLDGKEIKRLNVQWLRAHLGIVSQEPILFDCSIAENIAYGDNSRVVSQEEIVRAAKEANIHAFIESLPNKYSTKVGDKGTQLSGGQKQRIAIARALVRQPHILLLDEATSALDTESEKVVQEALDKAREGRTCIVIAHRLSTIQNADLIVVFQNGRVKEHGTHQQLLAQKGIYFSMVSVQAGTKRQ
Sequence of Mitogen-activated protein kinase 7 (Homo sapiens) (Q13164 whole entry, looked up, the tested form may be a part): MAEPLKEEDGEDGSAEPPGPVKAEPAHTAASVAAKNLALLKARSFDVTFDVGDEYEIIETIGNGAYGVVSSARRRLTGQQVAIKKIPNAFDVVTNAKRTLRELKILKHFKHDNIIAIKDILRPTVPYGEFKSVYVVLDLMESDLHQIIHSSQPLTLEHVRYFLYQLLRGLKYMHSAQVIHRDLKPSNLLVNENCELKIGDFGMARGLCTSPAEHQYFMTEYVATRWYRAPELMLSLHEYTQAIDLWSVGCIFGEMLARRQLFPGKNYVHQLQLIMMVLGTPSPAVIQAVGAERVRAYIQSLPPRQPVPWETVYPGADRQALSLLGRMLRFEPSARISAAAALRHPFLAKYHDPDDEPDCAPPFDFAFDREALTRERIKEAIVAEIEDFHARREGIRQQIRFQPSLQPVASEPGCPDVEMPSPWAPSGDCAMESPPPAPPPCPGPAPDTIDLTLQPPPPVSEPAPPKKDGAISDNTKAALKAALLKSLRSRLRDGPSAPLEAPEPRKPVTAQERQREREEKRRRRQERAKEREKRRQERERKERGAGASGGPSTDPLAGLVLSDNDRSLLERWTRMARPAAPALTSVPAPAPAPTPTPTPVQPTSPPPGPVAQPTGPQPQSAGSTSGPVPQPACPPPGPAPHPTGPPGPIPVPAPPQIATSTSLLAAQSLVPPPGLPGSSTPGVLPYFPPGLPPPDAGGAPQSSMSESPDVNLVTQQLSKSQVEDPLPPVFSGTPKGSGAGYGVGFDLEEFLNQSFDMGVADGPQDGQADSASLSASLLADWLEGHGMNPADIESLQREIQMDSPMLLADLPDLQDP

SMILES: O=c1[nH]c2ccccc2c2ccccc12
- fold fluorescence [1]: 3.09 [at 256.1 µM] (inactive)

SMILES: CC(C(O)c1ccc(O)cc1)N1CCC(Cc2ccccc2)CC1 (configuration not stated)
- fluorescence slope change [2]: 23.8% (inactive)

SMILES: Cc1c2oc3c(C)ccc(C(=O)NC4C(=O)NC(C(C)C)C(=O)N5CCCC5C(=O)N(C)CC(=O)N(C)C(C(C)C)C(=O)OC4C)c3nc-2c(C(=O)NC2C(=O)NC(C(C)C)C(=O)N3CCCC3C(=O)N(C)CC(=O)N(C)C(C(C)C)C(=O)OC2C)c(N)c1=O (configuration not stated) (I: TVP[Sar][NMeV] / II: TVP[Sar][NMeV]; ester I:1-I:C, II:1-II:C; linker I:N-II:N via Actinocin(9to1); configuration not given here)
- outcome [3]: inactive
- outcome [4]: inactive
- AC50 [5]: 3.62 nM (active)
- AC50 [6]: 18.2 nM (active)
- outcome [7]: inactive
- AC50 [8]: 6.45 nM (active)

SMILES: CN(C)[C@@H]1C(=O)C(C(=O)NCN2CCCC2)=C(O)[C@@]2(O)C(=O)C3=C(O)c4c(O)cccc4[C@@](C)(O)C3CC12 (some centres not stated)
- fluorescence slope change [2]: 66.4% (active)

SMILES: CO[C@H]1/C=C/O[C@@]2(C)Oc3c(C)c(O)c4c(O)c(c(C=NN5CCN(C)CC5)c(O)c4c3C2=O)NC(=O)/C(C)=C\C=C\[C@H](C)[C@H](O)[C@@H](C)[C@@H](O)[C@@H](C)[C@H](OC(C)=O)[C@@H]1C
- inhibition ([9]; at 0.5 µM): -28.2% (inactive)
- inhibition [9, 20]: -20.5%
- inhibition [9, 21]: -57.4%
- inhibition ([10]; at 0.5 µM): -2.23% (inactive)
- inhibition [10, 22]: -1.06%
- inhibition [10, 23]: -3.79%
- inhibition ([11]; at 0.5 µM): 6.08% (inactive)
- inhibition [11, 24]: 0.522%
- inhibition [11, 25]: -2.06%
- inhibition ([12]; at 0.5 µM): -16.1% (inactive)
- inhibition [12, 26]: -10.3%
- inhibition [12, 27]: 19.4%
- inhibition [13, 28]: 33.9%
- inhibition ([13]; at 0.5 µM): 4.15% (inactive)
- inhibition [13, 29]: 22%
- inhibition ([14]; at 0.5 µM): -6.54% (inactive)
- inhibition [14, 30]: -11%
- inhibition [14, 31]: -7.29%

SMILES: C=C1/C(=C\C=C2/CCC[C@]3(C)[C@@H]([C@H](C)CCCC(C)(C)O)CC[C@@H]23)C[C@@H](O)C[C@@H]1O
- AC50 [4]: 3320 nM (active)
- outcome [5]: inactive
- outcome [6]: inactive
- AC50 [7]: 16600 nM (active)

SMILES: CO[C@H]1C=CO[C@@]2(C)Oc3c(C)c(O)c4c(O)c(c5c(nc6cc(C)ccn65)c4c3C2=O)NC(=O)C(C)=CC=C[C@H](C)[C@H](O)[C@@H](C)[C@@H](O)[C@@H](C)[C@H](OC(C)=O)[C@@H]1C
- inhibition ([9]; at 0.5 µM): -18.8% (inactive) and -34.3% (inactive)
- inhibition [9, 20]: -28.7% and -29%
- inhibition [9, 21]: -10.1% and -43.6%
- inhibition ([10]; at 0.5 µM): -6.38% (inactive) and 5.86% (inactive)
- inhibition [10, 22]: -2.33% and 1.22%
- inhibition [10, 23]: -9.26% and 19.1%
- inhibition ([11]; at 0.5 µM): 4.48% (inactive) and 6.54% (inactive)
- inhibition [11, 24]: -18.6% and -11.7%
- inhibition [11, 25]: -10.6% and 10.3%
- inhibition ([12]; at 0.5 µM): -17.5% (inactive) and -15.1% (inactive)
- inhibition [12, 26]: -7.91% and -17.1%
- inhibition [12, 27]: -18% and -13.3%
- inhibition [13, 28]: 3.57% and 12%
- inhibition ([13]; at 0.5 µM): 6.89% (inactive) and 6.14% (inactive)
- inhibition [13, 29]: 5.53% and -6.86%
- inhibition ([14]; at 0.5 µM): -8.79% (inactive) and -10.8% (inactive)
- inhibition [14, 30]: -1.97% and -5.46%
- inhibition [14, 31]: -27% and -10.4%

SMILES: C[C@]12C=CC(=O)C=C1CC[C@@H]1[C@@H]2[C@@H](O)C[C@@]2(C)[C@H]1CC[C@]2(O)C(=O)COC(=O)CCC(=O)O
- luciferase signal [15]: 80 AU (inactive)

SMILES: CN(C)CC/C=C1/c2ccccc2COc2ccccc21
- inhibition [16]: -9.13%
- score [17]: 1.4
- rescue above control [18]: 2.19
- cytochrome c release ratio [19]: 0.69

SMILES: CO[C@H]1O[C@@H]2O[C@@]3(C)CC[C@H]4[C@H](C)CC[C@@H]([C@H]1C)[C@@]24OO3
- outcome [3]: inactive
- outcome [4]: inactive
- outcome [5]: inactive
- outcome [6]: inactive
- outcome [7]: inactive
- outcome [8]: inactive

SMILES: CCC(=O)NS(=O)(=O)c1ccc(-c2c(-c3ccccc3)noc2C)cc1
- outcome [6]: inactive
- outcome [8]: inactive
